Data taken from PubChem BioAssay.
Values joined by “and” are separate entries in the source; they are usually repeats but may differ in a detail not shown here. Equal values may be shown once. Active and inactive are the calls of the source. Cut-off read from the data, not from the text of the source, unless noted: active = inhibition above about 80%; inactive = the rest.

Assay: HDN33 neuroblastoma growth inhibition, cell-based, chromothripsis tumors, cisplatin or BGB combos (AID 1671450);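 note: cells exposed to compound for four days; 0% = vehicle DMSO and 100% = cell killing by high DMSO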
Conditions: HDN33 neuroblastoma cells, cisplatin combo, at 5 µM, stronger effect = higher value

Row | Compound | inhibition
1 | CCOC(=O)NCCCC(=O)NCCc1ccccc1 | -63.5% and -31.2%
2 | C[C@@]1(c2nc3c(C(N)=O)cccc3[nH]2)CCCN1 | -25% and 2.08%
3 | O=C(NCC1(c2nc(-c3ccccc3)cs2)CCOCC1)c1cccc(-c2noc(C(F)(F)F)n2)c1 | -16.3% and 0.452%

Same assay, conditions: HDN33 neuroblastoma cells, measured here: with BGB IC20 combination, at 0.5 µM, stronger effect = higher value

Row | Compound | inhibition
4 | CCOC(=O)NCCCC(=O)NCCc1ccccc1 | -39.2% and -23.4%
5 | C[C@@]1(c2nc3c(C(N)=O)cccc3[nH]2)CCCN1 | -20.1% and -23.6%
6 | O=C(NCC1(c2nc(-c3ccccc3)cs2)CCOCC1)c1cccc(-c2noc(C(F)(F)F)n2)c1 | -30.2% and 18.4%

Same assay, conditions: HDN33 neuroblastoma cells, measured here: with cisplatin IC20 combination, at 0.5 µM, stronger effect = higher value

Row | Compound | inhibition
7 | CCOC(=O)NCCCC(=O)NCCc1ccccc1 | -28% and -17.7%
8 | C[C@@]1(c2nc3c(C(N)=O)cccc3[nH]2)CCCN1 | -10.4% and -15.2%
9 | O=C(NCC1(c2nc(-c3ccccc3)cs2)CCOCC1)c1cccc(-c2noc(C(F)(F)F)n2)c1 | -45.4% and 11.4%

Same assay, conditions: HDN33 neuroblastoma cells, single agent, at 5 µM, stronger effect = higher value

Row | Compound | inhibition
10 | CCOC(=O)NCCCC(=O)NCCc1ccccc1 | -54.8% and -22.1%
11 | C[C@@]1(c2nc3c(C(N)=O)cccc3[nH]2)CCCN1 | -35.1% and -10.6%
12 | O=C(NCC1(c2nc(-c3ccccc3)cs2)CCOCC1)c1cccc(-c2noc(C(F)(F)F)n2)c1 | -5.15% and 25.1%

Assay: ICB984 medulloblastoma cell growth inhibition, synergistic combos for chromothripsis tumors, cisplatin or BGB combos (AID 1671451; call rule not given here;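 note: cells exposed for 96 hours before readout; 0% = vehicle DMSO and 100% = killing by high DMSO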)
Conditions: ICB984 medulloblastoma cells, drug combinations, BGB IC20 combo, at 0.005 µM, stronger effect = higher value

Row | Compound | inhibition
13 | CCOC(=O)NCCCC(=O)NCCc1ccccc1 | -37.9% and -8.12%
14 | C[C@@]1(c2nc3c(C(N)=O)cccc3[nH]2)CCCN1 | -43.5% and -1.75%
15 | O=C(NCC1(c2nc(-c3ccccc3)cs2)CCOCC1)c1cccc(-c2noc(C(F)(F)F)n2)c1 | -22.9% and 2.76%

Same assay, conditions: ICB984 medulloblastoma cells, drug combinations, BGB IC40 combo, at 0.005 µM, stronger effect = higher value

Row | Compound | inhibition
16 | CCOC(=O)NCCCC(=O)NCCc1ccccc1 | -29.1% and -31.3%
17 | C[C@@]1(c2nc3c(C(N)=O)cccc3[nH]2)CCCN1 | -45.8% and -18.7%
18 | O=C(NCC1(c2nc(-c3ccccc3)cs2)CCOCC1)c1cccc(-c2noc(C(F)(F)F)n2)c1 | 9.28% and 13%

Same assay, conditions: ICB984 medulloblastoma cells, drug combinations, BGB IC40 combo, at 0.05 µM, stronger effect = higher value

Row | Compound | inhibition
19 | CCOC(=O)NCCCC(=O)NCCc1ccccc1 | -30% and -50.9%
20 | C[C@@]1(c2nc3c(C(N)=O)cccc3[nH]2)CCCN1 | -19.5% and -39.6%
21 | O=C(NCC1(c2nc(-c3ccccc3)cs2)CCOCC1)c1cccc(-c2noc(C(F)(F)F)n2)c1 | -3.89% and 21%

Same assay, conditions: ICB984 medulloblastoma cells, drug combinations, at 0.5 µM, stronger effect = higher value

Row | Compound | inhibition
22 | CCOC(=O)NCCCC(=O)NCCc1ccccc1 | -27.9% (inactive) and -27.3% (inactive)
23 | C[C@@]1(c2nc3c(C(N)=O)cccc3[nH]2)CCCN1 | -17.4% (inactive) and -39% (inactive)
24 | O=C(NCC1(c2nc(-c3ccccc3)cs2)CCOCC1)c1cccc(-c2noc(C(F)(F)F)n2)c1 | -16.1% (inactive) and 2.22% (inactive)

Same assay, conditions: ICB984 medulloblastoma cells, drug combinations, cisplatin combo, at 0.05 µM, stronger effect = higher value

Row | Compound | inhibition
25 | CCOC(=O)NCCCC(=O)NCCc1ccccc1 | -36.7% and -56.9%
26 | C[C@@]1(c2nc3c(C(N)=O)cccc3[nH]2)CCCN1 | -25.6% and -44.6%
27 | O=C(NCC1(c2nc(-c3ccccc3)cs2)CCOCC1)c1cccc(-c2noc(C(F)(F)F)n2)c1 | -6.8% and 18.1%

Same assay, conditions: ICB984 medulloblastoma cells, drug combinations, cisplatin combo, at 0.5 µM, stronger effect = higher value

Row | Compound | inhibition
28 | CCOC(=O)NCCCC(=O)NCCc1ccccc1 | -28.4% and -31.6%
29 | C[C@@]1(c2nc3c(C(N)=O)cccc3[nH]2)CCCN1 | -23.4% and -27.8%
30 | O=C(NCC1(c2nc(-c3ccccc3)cs2)CCOCC1)c1cccc(-c2noc(C(F)(F)F)n2)c1 | -20% and 9.29%

Same assay, conditions: ICB984 medulloblastoma cells, drug combinations, cisplatin combo, at 5 µM, stronger effect = higher value

Row | Compound | inhibition
31 | CCOC(=O)NCCCC(=O)NCCc1ccccc1 | -21.8% and -22.7%
32 | C[C@@]1(c2nc3c(C(N)=O)cccc3[nH]2)CCCN1 | -25.3% and -24.6%
33 | O=C(NCC1(c2nc(-c3ccccc3)cs2)CCOCC1)c1cccc(-c2noc(C(F)(F)F)n2)c1 | -12.6% and -9.9%

Same assay, conditions: ICB984 medulloblastoma cells, drug combinations, measured here: 5 uM single agent, at 5 µM, stronger effect = higher value

Row | Compound | inhibition
34 | CCOC(=O)NCCCC(=O)NCCc1ccccc1 | -34% and -5.68%
35 | C[C@@]1(c2nc3c(C(N)=O)cccc3[nH]2)CCCN1 | -15.1% and -18.4%
36 | O=C(NCC1(c2nc(-c3ccccc3)cs2)CCOCC1)c1cccc(-c2noc(C(F)(F)F)n2)c1 | -22.5% and 19.3%

Assay: LFS_MB_1R medulloblastoma cell growth inhibition, synergistic combos for chromothripsis tumors, cisplatin or BGB combos (AID 1671452);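 note: cells exposed for 96 hours before readout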
Conditions: LFS_MB_1R medulloblastoma cells, at 0.5 µM, stronger effect = higher value

Row | Compound | inhibition
37 | CCOC(=O)NCCCC(=O)NCCc1ccccc1 | -35.7% (inactive) and -30.1% (inactive)
38 | C[C@@]1(c2nc3c(C(N)=O)cccc3[nH]2)CCCN1 | -10.8% (inactive) and -21.8% (inactive)
39 | O=C(NCC1(c2nc(-c3ccccc3)cs2)CCOCC1)c1cccc(-c2noc(C(F)(F)F)n2)c1 | -33% (inactive) and -1.8% (inactive)

Same assay, conditions: LFS_MB_1R medulloblastoma cells, measured here: combination with BGB IC40, at 0.05 µM, stronger effect = higher value

Row | Compound | inhibition
40 | CCOC(=O)NCCCC(=O)NCCc1ccccc1 | -32.7% and -26.4%
41 | C[C@@]1(c2nc3c(C(N)=O)cccc3[nH]2)CCCN1 | 5.8% and -13.2%
42 | O=C(NCC1(c2nc(-c3ccccc3)cs2)CCOCC1)c1cccc(-c2noc(C(F)(F)F)n2)c1 | -32.4% and 10.2%

Same assay, conditions: LFS_MB_1R medulloblastoma cells, measured here: combination with cisplatin, at 0.5 µM, stronger effect = higher value

Row | Compound | inhibition
43 | CCOC(=O)NCCCC(=O)NCCc1ccccc1 | -69.3% and -37.1%
44 | C[C@@]1(c2nc3c(C(N)=O)cccc3[nH]2)CCCN1 | -30.9% and -32.1%
45 | O=C(NCC1(c2nc(-c3ccccc3)cs2)CCOCC1)c1cccc(-c2noc(C(F)(F)F)n2)c1 | -76.1% and -10.4%

Same assay, conditions: LFS_MB_1R medulloblastoma cells, measured here: combination with cisplatin, at 5 µM, stronger effect = higher value

Row | Compound | inhibition
46 | CCOC(=O)NCCCC(=O)NCCc1ccccc1 | -41.3% and -32.8%
47 | C[C@@]1(c2nc3c(C(N)=O)cccc3[nH]2)CCCN1 | -34.7% and -78.6%
48 | O=C(NCC1(c2nc(-c3ccccc3)cs2)CCOCC1)c1cccc(-c2noc(C(F)(F)F)n2)c1 | -10.4% and -0.263%

Assay: HTB85 osteosarcoma cell growth inhibition, synergistic combos for chromothripsis tumors, BGB or cisplatin IC20 combos (AID 1671453);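 note: cells exposed for 96 hours before readout; 0% = vehicle DMSO and 100% = high DMSO killing control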
Conditions: HTB85 osteosarcoma cells, drug combinations, at 0.5 µM, stronger effect = higher value

Row | Compound | inhibition
49 | CCOC(=O)NCCCC(=O)NCCc1ccccc1 | -20.7% (inactive) and -9.16% (inactive)
50 | C[C@@]1(c2nc3c(C(N)=O)cccc3[nH]2)CCCN1 | -28.2% (inactive) and -8.28% (inactive)
51 | O=C(NCC1(c2nc(-c3ccccc3)cs2)CCOCC1)c1cccc(-c2noc(C(F)(F)F)n2)c1 | -28.5% (inactive) and 1.8% (inactive)
